Assay outcomes from PubChem.
An excerpt weighted towards active compounds, which were near 1.2% of everything screened.
KCNH2 WT inh: KCNH2 (human, wildtype) channel inhibition; U2OS, BacMam KCNH2, thallium flux FluxOr; hits give low values; activity change, % at 1.84 µM; actives 0.37% (n = 340,000); AID 720551;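 active means maximum activity change below -70%; inconclusive means maximum activity change between -70% and -50%; inactive means maximum activity change above -50%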; further: on the % scale 0 is the no-effect control and ±100 the full control effect
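U2OS cells transduced with wild-type KCNH2 virus are loaded with FluxOr dye for 45 min, and thallium flux is measured in kinetic reads before and after stimulation buffer. Rate constants are normalized to DMSO controls.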
S-ASM inh: human S-ASM enzyme inhibition; placental ASM, HMU-PC fluorogenic substrate, 60 min; Potency, µM (top dose mostly 57.5 µM), for the others: at the highest dose activity change, negative = inhibition, most hits filed as inhibitors; actives 0.006% (n = 340,000); AID 504937; further: potency means the concentration at half of the fitted maximal effect
Target sequence (P17405 47-631 limits assumed): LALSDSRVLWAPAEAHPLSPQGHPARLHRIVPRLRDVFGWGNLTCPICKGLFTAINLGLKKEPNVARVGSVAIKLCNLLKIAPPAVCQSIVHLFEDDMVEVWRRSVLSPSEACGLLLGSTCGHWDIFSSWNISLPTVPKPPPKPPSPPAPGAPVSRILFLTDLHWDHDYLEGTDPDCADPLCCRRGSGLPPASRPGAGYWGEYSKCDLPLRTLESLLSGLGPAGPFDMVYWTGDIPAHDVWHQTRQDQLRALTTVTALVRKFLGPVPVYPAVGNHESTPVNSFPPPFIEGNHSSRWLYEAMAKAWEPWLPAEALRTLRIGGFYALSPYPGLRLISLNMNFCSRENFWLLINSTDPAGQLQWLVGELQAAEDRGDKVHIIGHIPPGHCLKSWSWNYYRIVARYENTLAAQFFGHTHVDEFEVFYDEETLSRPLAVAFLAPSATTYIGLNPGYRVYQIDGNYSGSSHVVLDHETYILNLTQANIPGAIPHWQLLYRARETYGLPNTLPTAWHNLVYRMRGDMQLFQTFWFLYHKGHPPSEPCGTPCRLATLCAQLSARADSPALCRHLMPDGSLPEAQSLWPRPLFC
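Fluorogenic HMU-PC substrate (9 uM final) is turned over by placental ASM in 60 min at 37 C after a 10 min compound preincubation. Reaction ended by alkaline stop (pH 10), with fluorescence read at 386/447 nm.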
mIDH1 inhibitor: inhibitors of human mutant IDH1 R132H. O75874. IDH1-R132H enzyme, NADPH consumption, diaphorase/resazurin fluorescence. Potency, µM (doses to about 76.6 µM), for the others: at the highest dose activity change, negative = inhibition, usual class: inhibitors. actives 0.093% (n = 390,000); further: potency means the concentration at half of the fitted maximal effect; on the % scale 0 is the no-effect control and ±100 the full control effect; nearly all actives have a fitted effect of over 65% in size
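IDH1-R132H (0.5 ug/mL) preincubated 30 min with compound, then NADPH (0.016 mM) and alpha-KG (2 mM) added; 80 min at RT, pH 7.5. Remaining NADPH coupled via diaphorase/resazurin to fluorescence (540/590 nm); concentration-response curves normalized to no-enzyme control.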
Apoferritin bind: candidate novel general anesthetic via apoferritin binding; P02791; apoferritin/1-aminoanthracene competitive binding, fluorescence; AID 485281; actives 0.074% (n = 350,000); Potency, µM (doses to about 77.5 µM), inactives show at the top dose activity change, negative = displacement, actives largely listed as inhibitors; further: potency means the concentration at half of the fitted maximal effect; on the % scale 0 is the no-effect control and ±100 the full control effect; nearly all actives have a fitted effect of over 20% in size
Target sequence (P02791 2-175 limits assumed): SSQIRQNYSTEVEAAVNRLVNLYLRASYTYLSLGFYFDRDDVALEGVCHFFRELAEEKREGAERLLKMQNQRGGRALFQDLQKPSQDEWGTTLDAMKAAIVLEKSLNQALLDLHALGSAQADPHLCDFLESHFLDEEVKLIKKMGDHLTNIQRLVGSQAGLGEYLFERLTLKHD
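10 uM apoferritin + 50% sat. 1-AMA, PBS; cpd 10 min RT; Ex380/Em535 endpoint; normalized to free probe vs complex; 4-param Hill fit; propofol titration as pos. ctrl.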
KCNH2 3.1 block: inhibitors of human KCNH2 3.1 potassium channel isoform | U2OS KCNH2 3.1, thallium flux FluxOr; hits give low values | actives 0.95% (n = 340,000) | activity change, % (tested at about 1.8 µM);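 active means maximum activity change below -70%; inconclusive means maximum activity change from -70% to -50%; inactive means maximum activity change above -50%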;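 further: thallium influx rate constant from kinetic fluorescence after stimulation buffer; on the % scale 0 is the no-effect control and ±100 the full control effect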
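Thallium flux read-out: FluxOr dye with Red40 quencher in HBSS/HEPES, 45 min at RT. Rate constants from kinetic reads were normalized to positive and negative DMSO controls. Cells: U2OS virally expressing the 3.1 isoform.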
Resorufin autofl: interferes with resorufin fluorescence in IDH1 counter-screen. inhibition of signal, % at 51.2 µM. 750 tested, under 10 active. shares compounds with mIDH1 inhibitor. AID 623980. Resorufin detection reagent fluorescence interference, cell-free;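 further: 0% = wells with normal resorufin and full inhibition = wells lacking resorufin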
WT IDH1 inh: selectivity of mutant IDH1 inhibitors: human wild-type IDH1. shares compounds with mIDH1 inhibitor. WT IDH1 enzyme, NADPH diaphorase/resazurin fluorescence. Potency, µM (top dose mostly 115 µM), for the others: at the highest dose activity change, negative = inhibition, actives largely listed as inhibitors. actives 9% (n = 750);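 further: potency means the concentration at half of the fitted maximal effect; 0% = full WT IDH1 enzyme control and full inhibition = no enzyme wells; nearly all actives have a fitted effect of over 55% in size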
IDH1 R132H conf: inhibits human mutant IDH1 enzyme in cherrypick confirmation; shares compounds with mIDH1 inhibitor; IDH1 R132H enzyme, NADPH diaphorase/resazurin fluorescence; Potency, µM (highest dose often 76.6 µM), without a hit: at the highest dose activity change, negative = inhibition, hits mostly inhibitors; actives 83% (n = 750); AID 624002; further: potency means the concentration at half of the fitted maximal effect; nearly all actives have a fitted effect of over 50% in size
* = called active by the depositor; i = inactive; ? = inconclusive; . = no result given; [ ] = another dose, or the depositor's remark. Unless noted, the call rests on the fitted dose curve; in most records, active means well fitted curve in the direction sought with a large enough effect; inconclusive means small, poorly fitted or top-dose-only effect, or another doubt; inactive means no such curve, though single readings can be large; an effect the other way counts as inactive or inconclusive.

SMILES | KCNH2 WT inh | S-ASM inh | mIDH1 inhibitor | Apoferritin bind | KCNH2 3.1 block | Resorufin autofl | WT IDH1 inh | IDH1 R132H conf
CCCCn1c(-c2ccc(C)cc2)c(C)n2c3c(=O)n(C)c(=O)n(C)c3nc12 | . | . | ? | 44% | . | -8 | -16% | 11µM*
CCN(CC)C(=O)c1sc2c(c1C)c(=O)n(-c1ccc(OC)cc1OC)c(=O)n2Cc1cc(C)ccc1C | . | . | 40µM* | 1% | . | 3 | 5% | 22µM*
O=S(=O)(/N=C(/Nc1ccc(Cl)c(S(=O)(=O)Nc2ccccc2Cl)c1)c1ccc(F)cc1)c1ccccc1 | -3 | -4% | ? | -22% | -2 | -1 | 3% | ?
COc1ccc(-c2c(C)nc(N)nc2-c2ccc(OCc3ccc(C)cc3)cc2O)cc1OC | -9 | -6% | ? | ? | 3 | -5 | 6% | ?
COc1ccc(NC(=S)N=Nc2c(O)[nH]c3ccccc23)cc1 | 1 | ? | -3% | -10% | -5 | . | . | .
Cc1ccc(C2C(C#N)=C3N=C(N)c4ccccc4N3C3=C2C(=O)CCC3)cc1 (centres undefined) | -3 | -10% | -9% | -18% | 1 | . | . | .
Cc1cccc(C(=O)Nc2ccc(OCc3cc(=O)n4ccc(C)cc4n3)cc2)c1 | . | . | -9% | 51% | . | . | . | .
Cc1sc(NC(=O)c2ccco2)c(C(c2cccnc2)N2CCC(C)CC2)c1C (centres undefined) | -1 | 19% | ? | 90% | -10 | -5 | 1% | ?
CCCCCCCCCCN1CCOCCOCCN(CCCCCCCCCC)CCOCCOCC1 | . | . | . | -8% | . | . | . | .
CN(C)S(=O)(=O)c1ccc(C(=O)NC(=O)CSc2ccccc2)cc1 | 4 | -1% | 2% | -14% | -12 | . | . | .
Cc1nnc2n(-c3ccc(Cl)cc3)c(=O)c3c4c(sc3n12)CN(C)CC4 | . | . | . | -5% | . | . | . | .
Cc1ccc(NC(=O)CCCn2c(=O)c3cccn3c3cccnc32)c(Cl)c1 | . | . | -14% | -4% | . | . | . | .
Cc1ccc2c(c1)/C(=N/N1C(=O)c3ccccc3C1=O)C(=O)N2 | -3 | 0% | 46µM* | -11% | -155* | 1 | 6% | 7.9µM*
CC(Sc1ncc(S(=O)(=O)c2ccc(C(C)C)cc2)c(N)n1)C(=O)Nc1ccccc1 (centres undefined) | . | . | -6% | -10% | . | . | . | .
O=C1/C(=C\c2ccc(Cl)c(Cl)c2)CN(C(=O)CCN2CCOCC2)C/C1=C/c1ccc(Cl)c(Cl)c1 | 21 | ? | ? | . | -24 | -4 | -4% | 28µM*
CCc1cccc(C)c1Nc1c(-c2ccc(F)cc2)nc2sccn12 | . | . | 40µM* | 0% | . | 3 | 7% | 14µM*
O=C(NCCc1ccccc1F)c1cc(COc2ccc(F)cc2F)on1 | 3 | . | -9% | . | ? | . | . | .
COc1cccc(Cn2c(CNC(=O)C(C)C)nc3cccnc32)c1 | . | . | -5% | -5% | . | . | . | .
CC(C)c1ccc(NC2CCCN(C(=O)c3ccc(N4CCOCC4)cc3)C2)cc1 (centres undefined) | 3 | . | 45µM* | -19% | 11 | -9 | -4% | 20µM*
Cc1ccccc1C1=C/C(=C(\SS/C(C(=O)c2ccc(OCC(=O)O)c(Cl)c2Cl)=C2\C=C(c3ccccc3C)SS2)C(=O)c2ccc(OCC(=O)O)c(Cl)c2Cl)SS1 | -5 | -27% | 12µM* | . | 2 | 1 | 0% | 40µM*
O=C(NC1CCCC1)C(c1ccncc1)N(C(=O)c1ccco1)c1ccc(F)c(Cl)c1 (centres undefined) | 9 | 0% | ? | -3% | -2 | 4 | 1% | 40µM*
CCC(C)C(NC(=O)OC(C)(C)C)C(=O)NC1COC2CC(n3ccc(NC(C)=O)nc3=O)OC12 (centres undefined) | . | . | . | -1% | . | . | . | .
O=C(Nc1ccccc1NC(=O)NC1CCCCC1)NC1CCCCC1 | -9 | -8% | -5% | 6% | -15 | . | . | .
Cc1cccn2c(=O)c(/C=C(\C#N)S(=O)(=O)c3ccccc3)c(N3CCC(C(N)=O)CC3)nc12 | 7 | -6% | ? | -10% | -5 | 1 | -1% | 40µM*
CCOC(=O)c1oc2ccccc2c1COC(=O)CNC(=O)c1ccccc1F | 1 | . | -2% | . | 12 | . | . | .
SMILES | KCNH2 WT inh | S-ASM inh | mIDH1 inhibitor | Apoferritin bind | KCNH2 3.1 block | Resorufin autofl | WT IDH1 inh | IDH1 R132H conf
COC(=O)c1ccc(NC(=O)C(c2ccccc2)N2Cc3ccccc3C2=O)cc1 (centres undefined) | . | . | ? | -1% | . | -4 | -1% | -6%
CSC1=NC(=O)/C(=C/c2ccc(SC)cc2)S1 | -4 | 17% | 35µM* | -14% | -4 | -3 | 71µM* | 40µM*
O=C(COc1ccccc1-c1ccccc1)NCCN1C(=O)S/C(=C\c2cccnc2)C1=O | 5 | -8% | 46µM* | -6% | 0 | -3 | -11% | 28µM*
COc1ccc(Cl)cc1NC(=O)c1ccc2c(SCC(=O)O)c3c(nc2c1)CCCC3 | -22 | 1% | 0% | 0% | -2 | . | . | .
Cc1cc(C)cc(N(C(=O)c2ccco2)C(C(=O)NC2CCCC2)c2ccncc2)c1 (centres undefined) | -17 | 8% | ? | 6% | -6 | 5 | 7% | 45µM*
Cc1cc(C)c2c(CC(=O)N(Cc3ccccc3)C3CCS(=O)(=O)C3)coc2c1 (centres undefined) | . | . | 17% | -22% | . | . | . | .
COc1ccc(N(C(=O)c2ccco2)C(C(=O)NC2CCCC2)c2cccs2)cc1 (centres undefined) | -2 | -1% | ? | -23% | -9 | -1 | -7% | ?
COc1cccc(Nc2nc3c(S(=O)(=O)c4cc(C)ccc4C)nnn3c3ccsc23)c1 | . | . | ? | -10% | . | 1 | 0% | ?
COc1ccc(-n2nc(C(=O)NCCc3ccc(Cl)cc3)c3c4ccccc4n(C)c3c2=O)cc1 | . | . | . | -6% | . | . | . | .
C=C(C)Cn1c(=O)c2c(nc3n2CCN3c2ccc(CC)cc2)n(C)c1=O | . | . | 0% | ? | . | . | . | .
CCOC(=O)c1c(C)oc2nc(C)nc(Nc3cc(C)cc(C)c3)c12 | . | . | -8% | -5% | . | . | . | .
O=C(NC1CCCCC1)C(c1ccncc1)N(C(=O)c1ccco1)c1ccc(F)cc1 (centres undefined) | 3 | 0% | ? | 0% | -27 | 1 | -1% | 40µM*
